Measured values published in PubChem BioAssay AID1572 (National Center for Advancing Translational Sciences (NCATS), 2009).
Results filed as inconclusive are left out. The source made the active and inactive calls. The call rests on the fitted dose curve; in most records, active means well fitted curve in either direction with a large enough effect; inconclusive means small, poorly fitted or top-dose-only effect; inactive means flat fitted curve, though single readings scatter.

experiment: Total Fluorescence Confirmation Counterscreen for Inhibitors of the Interaction of Thyroid Hormone Receptor and Steroid Receptor Coregulator 2; settings: Texas Red total fluorescence, TRbeta/SRC2 FP artifact counterscreen; series mostly up to 92.2 µM; total fluorescence change, both ways: at the top concentration
Text: NIH Molecular Libraries Probe Production Network [MLPCN] NIH Chemical Genomics Center [NCGC] MLPCN Grant: DK058080 Assay Provider: R. Kip Guy, St. Jude Children's Research Hospital NCGC Assay Overview: Thyroid receptor (TR) regulates many homeostatic processes including basal metabolism, cardiovascular function, body weight, and lipid trafficking. TR modulators are potential therapeutics for obesity and hyperlipidemias but current thyroid analogs have undesirable side effects, particularly cardiac stimulation. To identify inhibitors that specifically prevent the interaction of TR with the steroid receptor coregulator 2 (SRC2), a fluorescence polarization assay was screened. This assay detects interaction of the ligand-binding domain of human TRbeta with a Texas Red labeled SRC2 peptide, corresponding to a 20 amino acid region of the nuclear receptor interaction domain (Arnold et al., 2006). Total fluorescence (555 nm excitation and 632 nm emission) was measured to identify potential fluorescent and light absorbing compounds. Such compounds may be artifacts that interfere with the fluorescence polarization assay. This assay is a confirmation assay for AID 1479. Arnold, L. A.; Estebanez-Perpina, E.; Togashi, M.; Shelat, A.; Ocasio, C. A.; McReynolds, A. C.; Nguyen, P.; Baxter, J. D.; Fletterick, R. J.; Webb, P.; Guy, R. K. A high-throughput screening method to identify small molecule inhibitors of thyroid hormone receptor coactivator binding. Sci STKE 2006, p 13.
NCGC Assay Protocol Summary: For screening, 5 uL/well 0.6 uM TRbeta and 20 nM SRC2 Texas Red in protein buffer (20mM Tris hydrochloride, 100mM NaCl, 10% glycerol, 1mM EDTA, 0.01% NP-40, 1mM DTT, 1uM T3 and 5% DMSO) was dispensed into black solid 1536-well plates (Grenier) using a solenoid-based dispenser. Following transfer of 23 nL compound or DMSO vehicle by a pin tool, the plates were centrifuged 15 s at 1000 RPM and incubated 5 hr at ambient temperature. The plates were read by an Envision (Perkin Elmer) to detect fluorescence polarization of SRC2 Texas Red (555 nm excitation and 632 nm emission). Data were normalized to unbound (all components except TRbeta) and bound SRC2 Texas Red controls. Total fluorescence (TF) was calculated as follows: TF = S + 2P where S and P are fluorescence readings in the parallel and perpendicular channels, respectively. In this assay, we provide % activity data for each concentration as well as potencies for the active compounds.

Row | Compound | total fluorescence change, both ways | outcome
1 | Cc1[nH]n(-c2ccccc2)c(=O)c1C(c1ccc([N+](=O)[O-])cc1)c1c(C)[nH]n(-c2ccccc2)c1=O | -23.2% (inactive) | 
2 | CN1CC[C@@]2(C)c3cc(O)ccc3N(C)C2O1 (stereo partly specified) | 1.51% [at 184 µM] (inactive) | 
3 | O=C(O)CC1OCC=C2CN3CCC45C6=CC(=O)C(=O)C([N+](=O)[O-])=C6NC4C1C2CC35 (stereo unspecified) |  | inactive
4 | CCCCCn1c(N)c(C(=O)NCc2cccs2)c2nc3ccccc3nc21 | 6.05% (inactive) | 
5 | CCn1nc(-c2cccs2)nc2c(=O)n(C)c(=O)nc1-2 | -0.774% (inactive) | 
6 | COP(=S)(OC)Oc1ccc([N+](=O)[O-])cc1 | 8.92% [at 184 µM] (inactive) | 
